Compound activity as filed in PubChem BioAssay.
N370S GC mod: inhibitors or activators of N370S glucocerebrosidase for Gaucher disease. N370S GC spleen homogenate, 4MU-glucoside fluorescence. Potency, µM (series often up to 59.4 µM), inactives show at the highest dose activity change, negative = inhibition, most hits filed as inhibitors. actives 0.092% (n = 330,000);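 also: potency is read from the fitted curve at half-maximal effect; 0% = full enzyme activity and -100% = no enzyme basal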
Integrin act MD: integrin-mediated muscular dystrophy alleviation activation. Potency, µM (highest dose often 38.3 µM), without a hit: top-dose activation, hits mostly activators. actives 0.064% (n = 350,000). alpha7betagal myoblasts, beta-gal FDG fluorescence, 48 h. AID 624291;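 also: potency is read from the fitted curve at half-maximal effect; 100% = response of the positive control SU9516; nearly all actives have a fitted effect of over 60% in size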
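Alpha7betagal+/- myoblasts (passage 13) were plated 16-24 hr, then exposed to compounds (1:260 dilution of DMSO stock) for 48 hours at 37C. After MPER lysis, β-galactosidase reporter activity was read as FDG fluorescence (ex 480/em 540) after 30 minutes.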
IL-2 act: activates IL-2 in a cell-based reporter assay. AID 652025. IL-2 activation reporter assay, cell-based qHTS; stimulated with anti-CD3/CD4/CD28 beads; in transgenic mouse T cells. activation, % (series mostly up to about 46 µM). actives 0.065% (n = 360,000); in the data active = activation above about 50%; inconclusive = mostly about 30% to 49%; also: 0% is about no effect
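Unstimulated transgenic mouse T cells, 750 per well, received compound and, after 60 minutes, anti-CD3/anti-CD4 bead plus anti-CD28 stimulation. EGFP and DsRed were quantified after 18 hours.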
Nrf2 ARE act: activates Nrf2 signaling; actives 0.31% (n = 410,000); AID 624171; AREc32 ARE-luciferase reporter (MCF7-derived line), luminescence, 24 h; Potency, µM (highest dose often 46.1 µM), inactives show at the top dose activation, hits mostly activators; also: potency is read from the fitted curve at half-maximal effect; % of control where 0% means no effect; nearly all actives have a fitted effect of over 65% in size
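Nrf2 activation is followed as ARE-luciferase induction in the AREc32 line after one day of compound treatment; luminescence is read with Steady-Glo.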
BRCA1 expr up: BRCA1 expression activation; MCF7-BRCA1-FFLuc reporter, luminescence, 48 h; response scale: scaled: vehicle 0%, 10 µM genistein 100%; Potency, µM (series often up to 46.1 µM), without a hit: top-dose activation, actives largely listed as activators; actives 1.1% (n = 380,000); also: potency is read from the fitted curve at half-maximal effect; nearly all actives have a fitted effect of over 80% in size
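Reporter cells (MCF7, BRCA1 promoter-firefly luciferase) received library compounds across a concentration series for 48 h. End-point luminescence was measured and concentration-effect curves derived after normalization.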
Chronic BCR inh: blocks chronic active B-cell receptor signaling; AID 493014; ABC-DLBCL IkBa-CBG/CBR reporter, luminescence ratio, 4 h; actives 0.05% (n = 340,000); Potency, µM (doses to about 46.1 µM), without a hit: at the highest dose activity change, negative = inhibition, actives largely listed as inhibitors; active = well fitted inhibition curve with a large enough effect in the signal ratio, with a control signal flat, not every such curve was filed as active; inconclusive = small, poorly fitted or top-dose-only effect, or effect the other way, or a change in a side signal; the % refers to the signal ratio;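 also: potency is read from the fitted curve at half-maximal effect; plate controls were basal doxycycline-induced cells for no effect and cells given 10 µM MG132 for full effect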
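Concentration-response series (up to 46 uM) were applied to TMD8 dual-reporter cells for 4 h at 37C with doxycycline. Green/red ratio, after filter-overlap correction, defined %Activity; red signal alone was normalised to basal cells and zero luminescence.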
* marks the source's active call; other numbers are inactive results; ? = inconclusive; · = not tested or not shown; [ ] = another dose, or the depositor's remark. Most compounds without a hit are left out; they make up all but 1.4% or so of the library. Unless noted, calls follow the shape of the dose curve; as a rule, active = well fitted curve in the direction sought with a large enough effect; inconclusive = small, poorly fitted or top-dose-only effect, or another doubt; inactive = no such curve, though single readings can be large; an effect the other way counts as inactive or inconclusive.

SMILES	N370S GC mod	Integrin act MD	IL-2 act	Nrf2 ARE act	BRCA1 expr up	Chronic BCR inh
Cc1cccc(N2CCN(S(=O)(=O)c3c(C)noc3/C=C/N(C)C)CC2)c1C	-5%	18%	-2	-1%	-2%	-5%
CC(C)Oc1ccc(C(=O)NC2CCCCC2)cc1	7%	-17%	-2	3%	4.5µM*	?
CCOC(=O)CC(=O)CSc1nc2ccc(C)cc2cc1C#N	22µM*	-27%	2	0%	6%	21%
CCOC(=O)c1sc(N(Cc2ccccc2)C(=O)CSc2nnc(C3CC3)n2N)nc1C	2%	-13%	-1	3%	8.9µM*	-3%
O=C(NCC1CCOCC1)c1ccc2nc(Cc3cccc(Cl)c3)oc2c1	?	-15%	-1	3%	10µM*	-6%
COc1ccccc1C(=O)Nc1ccc(-c2nc3cc(C)cc(C)c3o2)cc1	·	·	·	1%	·	·
Cc1c(-c2ccccc2)[nH]n2c(=O)c3c(nc12)CCCC3	9%	-1%	0	3%	3.2µM*	?
COc1ccccc1Cc1c(-c2ccco2)nc2cc(C)c(Br)c(C)n12	·	·	-1	11µM*	5%	·
O=C(CSCc1ccccc1)N1CCN(c2ccccc2)CC1	12%	1%	0	0%	11µM*	?
c1ccc(CCNc2nc(-c3ccncc3)nc3ccccc23)cc1	14µM*	-53%	-2	2%	-38%	1%
COC(=O)CCS(=O)(=O)c1nc(-c2ccccc2)cc(C(F)(F)F)n1	3%	-70%	-4	?	-93%	?
COc1ccc(NC(=O)c2ccc(Br)o2)cc1	-2%[89.1 µM]	-15%	1	7%	?	0%
CC(=O)Nc1ccc(NC(=O)Nc2ccc3c(c2)N(C)C(=O)CS3)cc1	10%	19%	-2	0%	-3%	7%
Cc1c(C=O)c2cc(OCc3ccccc3)ccc2n1C	?	7%	-4	4%	10µM*	?
O=C(Nc1ccc(C(F)(F)F)cc1)c1ccc2nc[nH]c2c1	17%	12%	-1	7%	8%	1%
O=C(NC(=S)Nc1ccc(Cl)cn1)c1cccs1	16%	2%	0	6.3µM*	?	?
COCc1nnc(NC(=O)c2cc(Cl)ccc2OC)s1	-9%	-3%	-2	13µM*	-16%	-5%
CCOc1ccc(OCC)c(NC(=O)C2COc3ccccc3O2)c1 (centres undefined)	-8%	-41%	-2	3%	-63%	?
O=C(/C=C/c1ccccc1Cl)NCCc1ccccc1	-4%	7%	1	0%	11µM*	?
C1=Cc2ccccc2/C1=C\c1cccc(/C=C2\C=Cc3ccccc32)c1	·	·	·	·	12%	·
COc1ccc(CNc2ccc([N+](=O)[O-])cn2)cc1	0%	9%	0	5%	10µM*	?
CC(=O)c1ccc(S(=O)(=O)N(CC(=O)NC2CC2)Cc2ccc(F)cc2)cc1	-13%	11%	-2	0%	12%	7%
Cc1ccc(C)c(-c2nn(-c3cc(N4CCN(CCO)CC4)ccc3[N+](=O)[O-])c(=O)c3ccccc23)c1	16µM*	11%	0	8%	-26%	?
COCCSc1ccccc1C(=O)Nc1ccncc1	1%	22%	-3	-1%	10%	-20%
COc1cccc(NC(=O)c2ccc3c(c2)CCCC3)c1	-5%	5.6µM*	0	2%	53%	?
SMILES	N370S GC mod	Integrin act MD	IL-2 act	Nrf2 ARE act	BRCA1 expr up	Chronic BCR inh
CCn1nc(-c2ccccc2C)nc2c(=O)n(C)c(=O)nc1-2	·	·	·	·	-78%	·
CC1(C)CC(=O)c2cc(C(=O)Nc3ccccc3)c(=O)[nH]c2C1	·	·	·	·	3%	·
COc1ccc(OCCC(=O)N2CCCCC2)cc1	-2%	-13%	1	3%	11µM*	?
CCOC(=O)c1ccc(N=NN(C)C)cc1	-1%	0%	-3	2%	13µM*	?
O=C(CSc1nnc(-c2ccco2)c(-c2ccco2)n1)Nc1ccccc1	-8%	-24%	0	13µM*	-20%	9%
CCN(Cc1ccccc1)c1ccc(/C=N/N2CCOCC2)cc1	8%	-15%	-2	5%	62%	-1%
Cc1ccc(S(=O)(=O)c2cn(CC(=O)Nc3ccc4c(c3)OCO4)c3ccccc3c2=O)cc1C	·	·	·	0%	-21%	·
C/C(=N\NC(=O)c1c(Br)cnn1C)c1ccc(NC(=O)c2ccc(F)cc2)cc1	3%	?	-3	-1%	7.9µM*	3%
O=C(CN1C(=O)CCc2cc(S(=O)(=O)N3CCOCC3)ccc21)NCc1ccccc1	·	·	·	0%	21%	·
CCOc1ccccc1NC(=O)C1COc2ccccc2O1 (centres undefined)	10%	-22%	0	6.3µM*	-60%	13%
CC(C)(C)c1ccc(/C=N/OCC(=O)NCc2ccc(F)cc2)cc1	10%	6%	-5	3%	-68%	?
Cc1ccc(O)c(NC(=O)CCCC(=O)O)c1	-15%	-10%	0	2%	7%	1%
N/C(=N\OC(=O)COc1ccc(Cl)cc1Cl)c1ccncc1	9%	-19%	0	4%	1.1µM*	?
O=C1CN(C(=O)COc2ccc([N+](=O)[O-])cc2Cl)c2ccccc2N1	·	?	0	2%	11µM*	0%
CCOc1ccc(NC(=O)CN(c2ccc(OCC)cc2)S(=O)(=O)c2c(C)[nH]c(=O)[nH]c2=O)cc1	6.3µM*	-3%	0	0%	-9%	25%
O=C(Nc1cccc(Cl)c1)Nc1ccccc1OCc1cc(=O)n2ccccc2n1	·	·	·	1%	·	·
COc1cc(/C=N\Nc2nc3ccccc3[nH]2)cc(OC)c1OC	-2%	5%	0	-1%	-15%	?
O=C(COC(=O)CCc1c[nH]c2ccccc12)NCc1ccccc1	3%	4%	-1	0%	3%	-3%
CC(CC(=O)c1cccs1)CC(=O)c1cccs1	3%	-8%	1	9%	13µM*	?
Cc1ccc(-c2nnn(CCC(=O)NC(C)(C)C)n2)cc1	5%	6%	1	3%	14µM*	-1%
Cc1cc(-c2ccccc2)n(-c2ccccc2)n1	-5%	-6%	-2	2%	8.9µM*	?
